Results filed as inconclusive are left out. Some structures have more than one record in an assay (separate samples or runs), and their calls can disagree. Calls of active or inactive are those of the source. Unless noted, calls come from the whole dose curve.

This passage reports Potency results from PubChem BioAssay (Tox21).

Test [1] can be described thus: Nuclear factor erythroid 2-related factor 2/antioxidant responsive element (Nrf2/ARE) small molecule agonists: qHTS cell viability counter screen in human keratinocytes (AID 1919968; active = well fitted curve in the direction sought with a large enough effect in the repeat runs; an effect the other way counts as inactive or inconclusive; note: nearly all actives have a fitted effect of over 55% in size; note: potency is the fitted concentration of half-maximal effect). Summed up: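 Stably transfected HaCaT (KeratinoSens), 1,500/well. Test agents in DMSO were applied for 23 h, 37 C/5% CO2. CellTiter-Fluor was incubated 1 h before the fluorescence read.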
For orientation: Quantitative high-throughput screening tests each substance at several concentrations.

The nature of test [2]: Nuclear factor erythroid 2-related factor 2/antioxidant responsive element (Nrf2/ARE) small molecule agonists: luciferase reporter gene qHTS assay in human keratinocytes (AID 1919969). Note: nearly all actives have a fitted effect of over 35% in size. Note: potency is the fitted concentration of half-maximal effect. On the technique in general: In a reporter assay the amount or activity of a reporter protein is the signal.
For test [3], the target named is Gonadotropin-releasing hormone receptor (Homo sapiens) (UniProt P30968). Description: Human gonadotropin-releasing hormone receptor (GnRHR) small molecule agonists, calcium flux assay in GnRHR-HEK293 cells (AID 1920063). Note: nearly all actives have a fitted effect of over 35% in size. Summed up: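 Stable human GnRHR HEK293 line. 18 h plating, then calcium dye for 1 h at 37 C. Agonist-mode compound addition from DMSO stocks; fluorescence monitored 3 min.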
Gonadotropin-releasing hormone receptor (Homo sapiens), sequence (P30968 whole entry, looked up): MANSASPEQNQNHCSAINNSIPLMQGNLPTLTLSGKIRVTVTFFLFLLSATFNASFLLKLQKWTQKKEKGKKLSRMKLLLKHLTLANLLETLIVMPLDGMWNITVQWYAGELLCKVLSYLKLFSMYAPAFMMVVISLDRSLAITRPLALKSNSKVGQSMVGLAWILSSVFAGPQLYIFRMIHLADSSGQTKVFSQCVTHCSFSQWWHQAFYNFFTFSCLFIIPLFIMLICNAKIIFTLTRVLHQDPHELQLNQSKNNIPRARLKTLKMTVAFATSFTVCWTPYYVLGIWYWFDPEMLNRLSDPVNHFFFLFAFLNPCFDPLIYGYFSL

The target of test [4] is KiSS-1 receptor (Homo sapiens) (UniProt Q969F8). Put plainly: Human kisspeptin (KISS1R) small molecule agonists, calcium flux assay in KISS1R-HEK293 cells (AID 1920064; active = well fitted curve in the direction sought with a large enough effect in the repeat runs; an effect the other way counts as inactive or inconclusive). The procedure, abridged: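 After overnight (18 h) culture at 37 C/5% CO2, human KISS1R-HEK293 cells received calcium dye for 1 h, then test compound; emission at 540 nm (excitation 480 nm) was tracked for 3 min.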
KiSS-1 receptor (Homo sapiens), sequence (Q969F8 whole entry, looked up): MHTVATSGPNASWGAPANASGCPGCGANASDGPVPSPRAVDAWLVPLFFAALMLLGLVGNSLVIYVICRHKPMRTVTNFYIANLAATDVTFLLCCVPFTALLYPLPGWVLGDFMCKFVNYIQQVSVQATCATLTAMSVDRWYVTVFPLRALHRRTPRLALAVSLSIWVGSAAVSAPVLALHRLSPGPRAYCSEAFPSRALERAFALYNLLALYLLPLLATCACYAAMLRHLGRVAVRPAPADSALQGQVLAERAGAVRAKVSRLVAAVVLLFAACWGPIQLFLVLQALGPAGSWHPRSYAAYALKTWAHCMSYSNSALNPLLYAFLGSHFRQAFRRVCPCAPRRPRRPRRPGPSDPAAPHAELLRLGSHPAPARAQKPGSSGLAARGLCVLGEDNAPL
(Calcium assays in cells follow changes in intracellular calcium, usually with a dye or a luminescent sensor.)

Test [5] is described as follows: G protein-coupled receptor (GPCR) small molecule agonists, calcium flux assay: HEK293 wild type cell line counter screen (AID 1920065). The procedure, abridged: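 Following 18 h incubation at 37 C/5% CO2, plates got calcium dye for 1 h; compounds, ATP or DMSO were then pinned in and fluorescence followed kinetically (480/540 nm).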
Test [6] can be described thus: p53 small molecule agonists, cell-based qHTS assay with human liver microsomes (AID 1963577). Summed up:
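Fluorescence of the beta-lactamase reporter in p53RE-bla cells, detected with LiveBLAzer substrate (2 h, room temperature, dark), served as the read-out after 16 h compound exposure at 37 C with human liver microsomes and NADPH, each 0.5 mg/mL final.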

A short description of test [7]: p53 small molecule agonists, cell-based qHTS assay with rat liver microsomes (AID 1963578). The procedure, abridged: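 Cells carrying a p53 response element–beta-lactamase reporter were plated and rested 5 h, then dosed with compound in DMSO plus rat liver microsomes and NADPH, each at 0.5 mg/mL final. After 16 h at 37 C, LiveBLAzer substrate was added for 2 h.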

The nature of test [8]: p53 small molecule agonists, cell-based qHTS assay with rat liver microsomes: qHTS cell viability counter screen (AID 1963580). Note: nearly all actives have a fitted effect of over 45% in size. The procedure, abridged:
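Cytotoxicity counter screen: intracellular ATP measured by CellTiter-Glo luminescence in the same wells as the beta-lactamase reporter read, on HCT-116 p53RE-bla cells exposed 16 h at 37 C to compounds with rat liver microsomes and NADPH, each 0.5 mg/mL final.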

A short description of test [9]: p53 small molecule agonists, cell-based qHTS assay (AID 1963582; active = well fitted activation curve with a large enough effect in the signal ratio in the repeat runs, not every such curve was filed as active; the % refers to the signal ratio). The procedure, abridged: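 Measured: fluorescence from cleaved LiveBLAzer substrate. System: p53RE-bla cells, 16 h compound treatment at 37 C, 2 h substrate step at room temperature.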
Test [10] deals with 5-hydroxytryptamine receptor 2A (Homo sapiens) (UniProt P28223). Put plainly: 5-hydroxytryptamine receptor 2A (HTR2A) small molecule antagonists, cell-based qHTS assay (AID 1963586). Note: nearly all actives have a fitted effect of over 45% in size. Summed up:
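CHO cells stably expressing human HTR2A were plated for 18 h at 37 C, then loaded with calcium dye for 1 h. Compounds were preincubated 5 min at room temperature before DOI (4 nM solution) was added. Kinetic fluorescence was read for 3 min.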

Test [11] shares this target. Put plainly: 5-hydroxytryptamine receptor 2A (HTR2A) small molecule agonists, cell-based qHTS assay (AID 1963587). Note: nearly all actives have a fitted effect of over 30% in size. The procedure, abridged:
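CHO cells stably expressing human HTR2A, plated 18 h, loaded with calcium dye 1 h at 37 C. Agonist mode: compounds added and intracellular calcium fluorescence recorded kinetically for 2 min at 1 sec intervals.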

Test [12] addresses Muscarinic acetylcholine receptor M1 (Homo sapiens) (UniProt P11229). Put plainly: Cholinergic receptor muscarinic 1 (CHRM1) small molecule antagonists, cell-based qHTS assay (AID 1963588). Note: nearly all actives have a fitted effect of over 40% in size. The procedure, abridged:
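Compounds were tested at 15 concentrations in three independent runs. Dye-loaded CHRM1-CHO cells were exposed 5 min at room temperature before stimulation by acetylcholine added at 50nM. Intracellular calcium was read kinetically on FDSS for 3 min.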

A short description of test [13]: cAMP Responsive Elements (CRE) small molecule agonists, cell-based qHTS assay (AID 1963590). The procedure, abridged:
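Test agents in DMSO were incubated 3 h at 37 C/5% CO2 with CRE-bla HEK 293T cells seeded 18 h earlier; LiveBLAzer B/G FRET substrate was added and read after 2 h at room temperature.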

The nature of test [14]: cAMP Responsive Elements (CRE) small molecule antagonists, cell-based qHTS assay (AID 1963591; active = well fitted inhibition curve with a large enough effect in the signal ratio in the repeat runs, not every such curve was filed as active; the % refers to the signal ratio). Summed up: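 Reporter line CRE-bla HEK 293T in dialyzed-FBS DMEM; cells preincubated 18 h, treated 3 h with compound plus NKH477 (0.25 uM final); LiveBLAzer FRET, 2 h RT.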
Test [15] deals with Beta-2 adrenergic receptor (Homo sapiens) (UniProt P07550). Put plainly: Adrenergic beta2 receptor (ADRB2) small molecule antagonists, cell-based qHTS assay (AID 1963592). Note: series mostly up to about 92 µM; nearly all actives have a fitted effect of over 50% in size. Summed up:
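Assay format: CHO-ADRB2 cells, 18-20hr seeding at 37C/5% CO2, then compound plus 1nM isoproterenol agonist mix for 0.5hr RT. Homogeneous time-resolved fluorescence cAMP detection after 1hr, expressed as 665/615 nm ratio.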

Test [16] has the same target. Put plainly: Adrenergic beta2 receptor (ADRB2) small molecule agonists, cell-based qHTS assay (AID 1963593).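 Note: CHO cells stably overexpressing human ADRB2.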 The procedure, abridged: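 CHO cells stably over-expressing ADRB2 were plated overnight at 37C, then dosed with compounds plus a stimulation mix containing 100uM IBMX and 25uM Ro-20-1724 for 0.5hr at room temperature. cAMP was measured by HTRF competition, 1hr.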

Test [17] addresses D(2) dopamine receptor (Homo sapiens) (UniProt P14416). Put plainly: Dopamine D2 receptor (DRD2) small molecule agonists, cell-based qHTS assay (AID 1963594). Note: nearly all actives have a fitted effect of over 35% in size. The procedure, abridged: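 HEK293 cells stably expressing human DRD2, pre-treated with PDE inhibitor Ro20-1724 (0.1 mM final) and compound 10 min at room temperature, then stimulated with NKH477 (200nM […]) for 30 min. cAMP read by HTRF (665/620 nm).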

Test [18] shares this target. Description: Dopamine D2 receptor (DRD2) small molecule antagonists, cell-based qHTS assay (AID 1963595; active = well fitted inhibition curve with a large enough effect in the signal ratio in the repeat runs, with a control signal flat; the % refers to the signal ratio). Summed up: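 HEK293 cells stably expressing DRD2, preincubated with 0.1 mM Ro20-1724 and compounds 10 min, were stimulated with 200 nM NKH477 plus 12 nM quinpirole for 30 min at room temperature; cAMP measured by HTRF (665/620 nm).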
The nature of test [19]: p53 small molecule agonists, cell-based qHTS assay: qHTS cell viability counter screen (AID 1963581). Note: nearly all actives have a fitted effect of over 45% in size. The procedure, abridged: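 qHTS counter screen: 16 h compound exposure at 37 C of p53RE-bla HCT-116 cells (4,000 per well, seeded 5 h prior), cell viability by ATP luminescence.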
Test [20] is described as follows: p53 small molecule agonists, cell-based qHTS assay with human liver microsomes: qHTS cell viability counter screen (AID 1963579). Note: nearly all actives have a fitted effect of over 45% in size. The procedure, abridged:
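Cytotoxicity counter screen: p53RE-bla, 4,000 cells/well; 5 h settle, 37 C/5% CO2; cpd + HLM 0.5 mg/mL + NADPH 0.5 mg/mL (final); 16 h, 37 C; CellTiter-Glo, 30 min RT, luminescence.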

D(2) dopamine receptor (Homo sapiens), sequence (P14416 whole entry, looked up): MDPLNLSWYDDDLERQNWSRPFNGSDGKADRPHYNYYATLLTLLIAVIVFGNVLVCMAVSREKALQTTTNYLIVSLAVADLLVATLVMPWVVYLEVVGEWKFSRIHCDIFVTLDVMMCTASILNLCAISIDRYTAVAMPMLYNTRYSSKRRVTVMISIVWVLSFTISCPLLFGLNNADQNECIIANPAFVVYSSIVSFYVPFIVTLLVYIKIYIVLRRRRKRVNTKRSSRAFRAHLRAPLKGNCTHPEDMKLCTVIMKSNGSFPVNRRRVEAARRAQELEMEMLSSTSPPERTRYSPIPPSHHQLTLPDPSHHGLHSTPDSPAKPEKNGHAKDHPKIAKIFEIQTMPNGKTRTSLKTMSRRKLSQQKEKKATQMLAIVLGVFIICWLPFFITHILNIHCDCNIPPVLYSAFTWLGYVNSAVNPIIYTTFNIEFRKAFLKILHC
Beta-2 adrenergic receptor (Homo sapiens), sequence (P07550 whole entry, looked up): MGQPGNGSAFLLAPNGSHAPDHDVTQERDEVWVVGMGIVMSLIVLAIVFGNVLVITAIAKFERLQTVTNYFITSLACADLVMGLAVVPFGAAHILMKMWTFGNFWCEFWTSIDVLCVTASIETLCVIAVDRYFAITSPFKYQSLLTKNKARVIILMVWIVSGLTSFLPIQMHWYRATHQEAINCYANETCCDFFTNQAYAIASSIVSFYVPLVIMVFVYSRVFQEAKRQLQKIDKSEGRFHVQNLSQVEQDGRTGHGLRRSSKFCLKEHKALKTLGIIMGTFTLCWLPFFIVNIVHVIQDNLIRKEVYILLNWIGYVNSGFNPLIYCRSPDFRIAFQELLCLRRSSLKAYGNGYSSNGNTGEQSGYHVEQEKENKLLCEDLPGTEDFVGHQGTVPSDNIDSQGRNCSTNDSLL
5-hydroxytryptamine receptor 2A (Homo sapiens), sequence (P28223 whole entry, looked up): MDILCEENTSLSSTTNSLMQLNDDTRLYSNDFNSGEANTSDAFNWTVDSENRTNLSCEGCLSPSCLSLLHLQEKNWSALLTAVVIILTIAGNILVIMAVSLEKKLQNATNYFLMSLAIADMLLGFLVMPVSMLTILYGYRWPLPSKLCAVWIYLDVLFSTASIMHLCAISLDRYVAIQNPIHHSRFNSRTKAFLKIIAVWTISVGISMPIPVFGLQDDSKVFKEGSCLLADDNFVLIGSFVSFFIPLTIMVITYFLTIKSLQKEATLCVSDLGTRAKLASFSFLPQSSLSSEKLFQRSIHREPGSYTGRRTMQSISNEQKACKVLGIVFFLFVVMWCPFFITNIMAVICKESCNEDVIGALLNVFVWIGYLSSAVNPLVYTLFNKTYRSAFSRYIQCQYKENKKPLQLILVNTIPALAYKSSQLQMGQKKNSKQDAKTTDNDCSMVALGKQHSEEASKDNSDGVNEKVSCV
Muscarinic acetylcholine receptor M1 (Homo sapiens), sequence (P11229 whole entry, looked up): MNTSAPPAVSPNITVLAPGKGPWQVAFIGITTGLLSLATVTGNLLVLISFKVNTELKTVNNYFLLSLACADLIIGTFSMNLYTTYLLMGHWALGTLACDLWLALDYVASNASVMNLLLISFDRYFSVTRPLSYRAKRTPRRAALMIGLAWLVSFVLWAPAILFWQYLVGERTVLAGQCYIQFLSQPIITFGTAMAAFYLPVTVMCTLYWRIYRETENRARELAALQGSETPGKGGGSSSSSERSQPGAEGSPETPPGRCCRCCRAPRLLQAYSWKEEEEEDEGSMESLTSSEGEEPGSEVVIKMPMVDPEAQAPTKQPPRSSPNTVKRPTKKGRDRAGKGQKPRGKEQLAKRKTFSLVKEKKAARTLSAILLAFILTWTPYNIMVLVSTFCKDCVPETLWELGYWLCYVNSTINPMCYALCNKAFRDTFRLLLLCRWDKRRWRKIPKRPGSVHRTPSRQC

On to `O=C1CCc2ccccc2O1`, for which the Potency entry in test [1], in [2], in [3], in test [4], in [5] and in test [6] was “inactive” in each case. Besides, the Potency entry in test [7], in test [8], in test [9], in [10], in test [11] and in test [12] was “inactive” each time. The Potency result in test [13], in test [14], in [15], in test [16], in [17] and in test [18] was “inactive” each time.
For the compound `Nc1c2c(nc3ccccc13)CCCC2`, the Potency in test [1] was 54.5 µM (active) and inactive; in test [2] it was 48.6 µM (active) and inactive. In addition, the Potency result in test [3], in test [4], in test [5], in [6], in test [7] and in [8] was “inactive” in each case. For the same compound, the Potency result in [19], in test [9], in test [14], in [15], in test [16] and in test [17] was “inactive” throughout. The Potency entry in test [18] was “inactive”.
`COC(=O)c1cccnc1`: the Potency result in test [1], in test [2], in [3], in test [4], in test [5] and in test [6] was “inactive” throughout. The Potency result in test [7], in [8], in test [19], in test [9], in test [10] and in test [11] was “inactive” in each case. Also, the Potency result in test [12], in test [13], in [14], in test [15], in [16] and in [17] was “inactive” each time. Moreover, the Potency result in test [18] is “inactive”.
Regarding `Cc1ccnc2c1NC(=O)c1cccnc1N2C1CC1`, the Potency result in test [1], in test [2], in test [3], in test [4], in test [5] and in [6] was “inactive” in each case. In addition, the Potency entry in test [7], in [8], in test [19], in [9], in test [13] and in [14] was “inactive” in each case. Also, the Potency result in test [15], in [16], in test [17] and in [18] was “inactive” throughout.
Turning to `Cc1ccc(S(=O)(=O)N=C=O)cc1`, the Potency result in test [1], in test [2], in test [3], in test [4], in test [5] and in test [6] was “inactive” in each case. Also, the Potency entry in [7], in test [8], in test [19], in [9], in test [10] and in [11] was “inactive” throughout. Moreover, the Potency entry in [12], in test [13], in test [14], in test [17] and in test [18] was “inactive” in each case.
For `Nc1cc(Cl)c(N)c(Cl)c1`, the Potency entry in [1], in test [3], in test [4], in test [5], in test [6] and in [7] was “inactive” in each case. Further, the Potency entry in test [8], in test [9], in test [10], in test [11], in test [12] and in [13] was “inactive” each time. Further, the Potency result in test [14], in [17] and in test [18] was “inactive” in each case. Moreover, the Potency in test [2] was 68 µM (active) and inactive.
As to `Cc1ccc(C)c(C)c1`, the Potency entry in [1], in [2], in [3], in test [4], in test [5] and in [6] was “inactive” throughout. Further, the Potency entry in [7], in test [20], in [19], in [9], in test [10] and in test [11] was “inactive” each time. In addition, the Potency entry in test [12], in [13], in test [14], in test [15], in test [17] and in test [18] was “inactive” in each case.
For `CCCCCCCCCCC(CO)CCCCCCCC` (configuration not stated), the Potency entry in test [1], in [2], in test [3], in [4], in test [5] and in test [6] was “inactive” throughout. Moreover, the Potency entry in test [7], in [8], in test [19], in test [9], in test [10] and in test [11] was “inactive” each time. Further, the Potency entry in [12], in test [13], in test [14], in test [15], in test [17] and in test [18] was “inactive” each time.
